Assay results from PubChem BioAssay (NCI).
Compounds without any hit were thinned out: in the full panel of roughly 83,000, 20% have a hit.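 Cell lines were cultured in 96-well plates, exposed to a single compound concentration, and assessed for percent growth 48 hours later.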 Active and inactive are the calls of the source. Rule for the calls: active = growth percent below 10; inactive = the rest.

What was measured:
Experiment in all cases: NCI-60 one-dose screen, 48 h (100 = growth as untreated, 0 = no growth, -100 = all killed)
Settings in all cases: 10 µM unless noted
HCT-15 colon = test system: HCT-15 colon
HT29 colon = test system: HT29 colon
SNB-75 CNS = test system: SNB-75 CNS
SNB-19 CNS = test system: SNB-19 CNS
U251 CNS = test system: U251 CNS
PC-3 prostate = test system: PC-3 prostate
SK-MEL-5 melanoma = test system: SK-MEL-5 melanoma
UACC-62 melanoma = test system: UACC-62 melanoma
LOX IMVI melanoma = test system: LOX IMVI melanoma
SK-MEL-28 melanoma = test system: SK-MEL-28 melanoma

Measured: growth

CS(=O)(=O)Nc1cc(-c2ccc3ncnc(N4CCc5cc(F)c(Cl)cc54)c3c2)cnc1Cl
inactive: HT29 colon 19.7% | SNB-19 CNS 27% | U251 CNS 17.8% | PC-3 prostate 12.9%
active: HCT-15 colon 7.55% | SNB-75 CNS -17.7% | SK-MEL-5 melanoma -72.8% | UACC-62 melanoma -43.2% | LOX IMVI melanoma -29.2% | SK-MEL-28 melanoma -0.47%

COc1ccc(-c2cc(C(=O)Oc3ccc(C=O)cc3OC)nn2-c2ccc(S(C)(=O)=O)cc2)cc1
inactive: HCT-15 colon 81.9% | HT29 colon 110% | SNB-75 CNS 99.9% | SNB-19 CNS 94.5% | U251 CNS 101% | PC-3 prostate 90.7% | SK-MEL-5 melanoma 98% | UACC-62 melanoma 88% | LOX IMVI melanoma 90.1% | SK-MEL-28 melanoma 117%

Cc1nn(-c2ccccc2)c2ncn(CC(=O)N/N=C/c3ccccc3O)c(=O)c12
inactive: HCT-15 colon 20.8% | HT29 colon 28.2% | SNB-75 CNS 76.1% | SNB-19 CNS 57.1% | U251 CNS 40.2% | PC-3 prostate 43.3% | SK-MEL-5 melanoma 28.9% | UACC-62 melanoma 34.3% | LOX IMVI melanoma 10.4% | SK-MEL-28 melanoma 66.9%

CN(C)c1nc(NCCNS(=O)(=O)c2ccc(C(=O)/C=C/c3ccc(F)cc3)cc2)nc(N2CCOCC2)n1
active: HCT-15 colon -29.8% | HT29 colon -79.7% | U251 CNS -86.1% | LOX IMVI melanoma -97.6%
inactive: SNB-75 CNS 58.5% | SNB-19 CNS 67.9% | PC-3 prostate 49.2% | SK-MEL-5 melanoma 66.1% | UACC-62 melanoma 55.2% | SK-MEL-28 melanoma 97.2%

O=C(c1ccc(Cl)cc1)C1[C@H](c2ccccc2Cl)[C@@H](c2ccccc2)NC12C(=O)Nc1ccc(Cl)cc12 (stereo not given in full)
active: HCT-15 colon -81% | HT29 colon -81.6% | SNB-75 CNS -16.4% | SNB-19 CNS -28.4% | U251 CNS -73.3% | PC-3 prostate -24.8% | SK-MEL-5 melanoma -98.1% | UACC-62 melanoma -59.9% | LOX IMVI melanoma -100% | SK-MEL-28 melanoma -80.1%

CC1CCc2c(sc3nc(SCC(=O)c4cccc(Br)c4)n(-c4ccccc4)c(=O)c23)C1 (stereo not given)
inactive: HCT-15 colon 41% | HT29 colon 21.6% | SNB-75 CNS 54.9% | SNB-19 CNS 64.8% | PC-3 prostate 56.6% | SK-MEL-5 melanoma 66% | UACC-62 melanoma 89.8% | LOX IMVI melanoma 45.2% | SK-MEL-28 melanoma 73.5%
active: U251 CNS -25.5%

CN(C)c1nc(NCCNS(=O)(=O)c2ccc(C(=O)/C=C/c3ccccc3)cc2)nc(N2CCOCC2)n1
active: HCT-15 colon -45.3% | HT29 colon 3.67% | LOX IMVI melanoma -63.1%
inactive: SNB-75 CNS 73.2% | SNB-19 CNS 77% | U251 CNS 44% | PC-3 prostate 59.6% | SK-MEL-5 melanoma 83.5% | UACC-62 melanoma 72.8% | SK-MEL-28 melanoma 88%

CC[C@@]12CC(C(=O)OC)=C3Nc4cc5c(cc4[C@@]34CCN(C[C@H]3O[C@H]31)[C@@H]24)[C@@H]1[C@H](O5)[C@@H](O)[C@@]2(CC)CC(C(=O)OC)=C3Nc4cc(O)ccc4[C@@]34CCN1[C@@H]24
inactive: PC-3 prostate 15.9%
active: HCT-15 colon -51.6% | HT29 colon -14% | SNB-75 CNS -34.4% | SNB-19 CNS -43.8% | U251 CNS -57.5% | SK-MEL-5 melanoma -90.2% | UACC-62 melanoma -57.8% | LOX IMVI melanoma -84.4% | SK-MEL-28 melanoma -47.3%

COc1ccc(OC)c(Cn2cc(C#N)c(N)c2C(=O)c2ccc(Br)cc2)c1
inactive: HCT-15 colon 26.2% | SNB-75 CNS 50.4% | SNB-19 CNS 55.3% | U251 CNS 26.3% | PC-3 prostate 66% | SK-MEL-5 melanoma 26.6% | UACC-62 melanoma 29.9% | LOX IMVI melanoma 49.6% | SK-MEL-28 melanoma 54.3%
active: HT29 colon 4.97%

COc1cncc(-c2ccc3ncnc(N4CCc5ccc(Cl)cc54)c3c2)c1
inactive: HCT-15 colon 11.9% | HT29 colon 31.4% | SNB-75 CNS 24.3% | SNB-19 CNS 35.9% | U251 CNS 51% | UACC-62 melanoma 16.3% | SK-MEL-28 melanoma 48.6%
active: PC-3 prostate 6.75% | SK-MEL-5 melanoma -16.7% | LOX IMVI melanoma 6.64%

COc1ccc2[nH]c(O)c(N=Nc3nc(-c4ccc(C#N)cc4)cs3)c2c1
inactive: HCT-15 colon 68% | HT29 colon 79.1% | SNB-19 CNS 77.2% | U251 CNS 15.2% | PC-3 prostate 85.7% | SK-MEL-5 melanoma 53.7% | UACC-62 melanoma 72.7% | LOX IMVI melanoma 37.6% | SK-MEL-28 melanoma 68.9%
active: SNB-75 CNS -3.1%

CS(=O)(=O)Nc1cc(-c2ccc3ncnc(Nc4ccc(OCc5cccnc5)c(Cl)c4)c3c2)cnc1Cl
inactive: HCT-15 colon 13.1% | SNB-75 CNS 10.7%
active: HT29 colon 5.66% | SNB-19 CNS -0.382% | U251 CNS -34.2% | PC-3 prostate 3.42% | SK-MEL-5 melanoma -94.5% | UACC-62 melanoma -64.3% | LOX IMVI melanoma -64.2% | SK-MEL-28 melanoma -6.84%

Cn1cc(-c2cc3nc(-c4c[nH]c5ccccc45)cc(N)n3n2)c2ccccc21
active: HCT-15 colon -73% | HT29 colon -65.3% | U251 CNS -91.1% | PC-3 prostate -69.7% | SK-MEL-5 melanoma 8.15% | UACC-62 melanoma -88.5% | LOX IMVI melanoma -77.8% | SK-MEL-28 melanoma -97.8%
inactive: SNB-75 CNS 91.6% | SNB-19 CNS 18.6%
